Source: the supplement of paper PMC8540655
A number with no mark means an inactive call.

System: Aedes aegypti larvae
Assay: larval motility relative to same well at 0 h (fraction); higher = more motile (less active compound), active = 0.4 or less
Details: 10 µM
Outline: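 Compounds at 10 µM (1% v/v DMSO) were applied to about 10 Aedes aegypti larvae per well in 100 µL, with every plate including solvent and larvicide control wells. Motility movies were taken with INVAPP at 0, 2 and 24 h, and results are medians of three independent larval batches. Relative motility is each well's score expressed as a fraction of its own first score.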

| Compound | larval motility (2 h) | larval motility (24 h) |
| --- | --- | --- |
| Nc1cccc(-c2nc(N)nc(NC3Cc4ccccc4C3)n2)c1 | 1.08 | 0.803 |
| C=CCN(C(=O)OCc1ccc([N+](=O)[O-])cc1)C1CCN(CC[C@](C)(CN(C)S(=O)(=O)c2ccccc2)c2ccccc2)CC1 | 0.847 | 0.852 |
| CN(O)C(=O)c1cc2c(CN3CCC[C@H]3C(N)=O)cn(Cc3ccc(F)cc3)c2cn1 | 0.668 | 1.08 |
| CC(Oc1ccc(Cl)cc1Cl)C(=O)NCc1ccc2c(c1)OCO2 (configuration not stated) | 0.508 | 0.902 |
| CN(C(=O)C1(c2ccc(Cl)cc2)CCC1)c1ccccc1 | 1.1 | 1.21 |
| O=C1c2cccc3cccc(c23)C(=O)N1CC1CO1 (configuration not stated) | 0.906 | 0.936 |
| C=C[C@]1(C)C[C@@H](OC(=O)CS[C@@H]2C[C@H]3CC[C@@H](C2)N3C)[C@]2(C)[C@H](C)CC[C@]3(CCC(=O)[C@H]32)[C@@H](C)[C@@H]1O | 0.606 | 0.545 |
| NC(=O)c1c(N)sc2c1CCCCC2 | 0.947 | 1.32 |
| O=C(NCc1cccc2ccccc12)c1cccs1 | 0.689 | 0.669 |
| Oc1cc(-c2cccc3ccccc23)[nH]n1 | 0.626 | 0.554 |
| Cc1cc(CCCOc2c(C)cc(-c3noc(C(F)(F)F)n3)cc2C)on1 | 1.46 | 0.903 |
